Results on 17 compounds are retold here after ChEMBL document CHEMBL1961873, “Compounds: GSK PKIS; Assays: Nanosyn kinase panel” (2012).

Experiment [1] has as its target Serine/threonine-protein kinase 26 (Homo sapiens) (UniProt Q9P289). The conditions noted are these: at 1 µM.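 Also: mean inhibition of MST4 kinase activity, reported from the GSK PKIS inhibitor-set screening panel.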
The target of experiment [2] is Serine/threonine-protein kinase PAK 1 (Homo sapiens) (UniProt Q13153). Conditions: at 0.1 µM.
Experiment [3] has the same target. Conditions: at 1 µM.
In experiment [4] the target is Serine/threonine-protein kinase PAK 2 (Homo sapiens) (UniProt Q13177). Conditions: at 0.1 µM.
The target is the same in experiment [5]. Conditions: at 1 µM.
In experiment [6] the target is Serine/threonine-protein kinase PAK 3 (Homo sapiens) (UniProt O75914). The conditions noted are these: at 0.1 µM.
Experiment [7] shares this target. Conditions: at 1 µM.
Experiment [8] has as its target Serine/threonine-protein kinase PAK 5 (Homo sapiens) (UniProt Q9P286). The conditions noted are these: at 1 µM.
Experiment [9] deals with Serine/threonine-protein kinase PAK 6 (Homo sapiens) (UniProt Q9NQU5). The conditions noted are these: at 0.1 µM.
Experiment [10] has as its target Serine/threonine-protein kinase PAK 5 (Homo sapiens) (UniProt Q9P286). Conditions: at 0.1 µM.

Sequence of Serine/threonine-protein kinase PAK 2 (Homo sapiens) (Q13177 whole entry): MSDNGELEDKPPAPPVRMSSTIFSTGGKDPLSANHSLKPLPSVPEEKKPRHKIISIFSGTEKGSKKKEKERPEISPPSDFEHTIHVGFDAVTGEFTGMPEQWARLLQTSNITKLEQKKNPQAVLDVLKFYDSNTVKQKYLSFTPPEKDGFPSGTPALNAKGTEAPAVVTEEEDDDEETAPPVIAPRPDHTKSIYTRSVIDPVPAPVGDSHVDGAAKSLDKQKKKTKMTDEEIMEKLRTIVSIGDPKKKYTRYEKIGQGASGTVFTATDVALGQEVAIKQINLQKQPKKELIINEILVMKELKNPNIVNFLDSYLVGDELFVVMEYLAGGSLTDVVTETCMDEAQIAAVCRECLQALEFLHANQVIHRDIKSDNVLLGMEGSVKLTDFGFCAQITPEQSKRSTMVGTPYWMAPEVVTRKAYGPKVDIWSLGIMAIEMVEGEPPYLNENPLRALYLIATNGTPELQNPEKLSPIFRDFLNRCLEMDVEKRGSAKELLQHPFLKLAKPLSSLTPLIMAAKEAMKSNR
Sequence of Serine/threonine-protein kinase PAK 6 (Homo sapiens) (Q9NQU5 whole entry, looked up): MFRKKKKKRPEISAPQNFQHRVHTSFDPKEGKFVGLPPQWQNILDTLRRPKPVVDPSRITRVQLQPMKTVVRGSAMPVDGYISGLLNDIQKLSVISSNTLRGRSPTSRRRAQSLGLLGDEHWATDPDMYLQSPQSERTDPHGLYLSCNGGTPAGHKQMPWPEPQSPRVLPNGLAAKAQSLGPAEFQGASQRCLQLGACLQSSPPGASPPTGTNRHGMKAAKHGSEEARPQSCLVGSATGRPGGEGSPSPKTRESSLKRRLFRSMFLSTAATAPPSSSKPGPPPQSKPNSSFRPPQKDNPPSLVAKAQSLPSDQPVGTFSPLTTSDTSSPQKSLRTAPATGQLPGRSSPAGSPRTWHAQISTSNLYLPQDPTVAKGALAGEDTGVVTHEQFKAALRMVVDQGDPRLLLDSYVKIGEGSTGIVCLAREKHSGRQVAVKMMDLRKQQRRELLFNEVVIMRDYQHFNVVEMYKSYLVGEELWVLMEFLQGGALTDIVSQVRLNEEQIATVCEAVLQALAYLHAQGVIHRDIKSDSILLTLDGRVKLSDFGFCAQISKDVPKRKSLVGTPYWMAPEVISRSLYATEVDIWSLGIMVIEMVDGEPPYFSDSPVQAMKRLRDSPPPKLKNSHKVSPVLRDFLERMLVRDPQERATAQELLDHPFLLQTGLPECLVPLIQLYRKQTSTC
Sequence of Serine/threonine-protein kinase PAK 5 (Homo sapiens) (Q9P286 whole entry, looked up): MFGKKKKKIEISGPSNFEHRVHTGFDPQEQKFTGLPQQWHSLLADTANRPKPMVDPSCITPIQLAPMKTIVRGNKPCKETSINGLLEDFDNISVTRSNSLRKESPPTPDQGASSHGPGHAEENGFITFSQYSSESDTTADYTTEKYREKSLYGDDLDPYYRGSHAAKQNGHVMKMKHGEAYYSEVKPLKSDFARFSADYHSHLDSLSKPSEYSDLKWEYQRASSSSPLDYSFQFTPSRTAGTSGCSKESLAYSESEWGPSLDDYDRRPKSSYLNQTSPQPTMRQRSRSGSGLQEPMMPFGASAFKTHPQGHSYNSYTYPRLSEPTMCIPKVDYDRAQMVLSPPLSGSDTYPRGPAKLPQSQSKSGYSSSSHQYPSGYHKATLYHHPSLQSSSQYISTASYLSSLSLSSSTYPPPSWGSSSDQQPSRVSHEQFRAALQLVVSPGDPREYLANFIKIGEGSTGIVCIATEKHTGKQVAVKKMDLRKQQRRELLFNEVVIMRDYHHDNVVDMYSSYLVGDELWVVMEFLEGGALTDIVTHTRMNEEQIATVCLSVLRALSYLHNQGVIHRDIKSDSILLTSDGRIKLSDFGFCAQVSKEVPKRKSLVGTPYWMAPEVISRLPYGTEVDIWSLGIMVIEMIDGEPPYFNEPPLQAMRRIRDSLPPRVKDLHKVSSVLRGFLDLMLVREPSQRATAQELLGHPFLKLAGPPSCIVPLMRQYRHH
Sequence of Serine/threonine-protein kinase PAK 3 (Homo sapiens) (O75914 whole entry, looked up): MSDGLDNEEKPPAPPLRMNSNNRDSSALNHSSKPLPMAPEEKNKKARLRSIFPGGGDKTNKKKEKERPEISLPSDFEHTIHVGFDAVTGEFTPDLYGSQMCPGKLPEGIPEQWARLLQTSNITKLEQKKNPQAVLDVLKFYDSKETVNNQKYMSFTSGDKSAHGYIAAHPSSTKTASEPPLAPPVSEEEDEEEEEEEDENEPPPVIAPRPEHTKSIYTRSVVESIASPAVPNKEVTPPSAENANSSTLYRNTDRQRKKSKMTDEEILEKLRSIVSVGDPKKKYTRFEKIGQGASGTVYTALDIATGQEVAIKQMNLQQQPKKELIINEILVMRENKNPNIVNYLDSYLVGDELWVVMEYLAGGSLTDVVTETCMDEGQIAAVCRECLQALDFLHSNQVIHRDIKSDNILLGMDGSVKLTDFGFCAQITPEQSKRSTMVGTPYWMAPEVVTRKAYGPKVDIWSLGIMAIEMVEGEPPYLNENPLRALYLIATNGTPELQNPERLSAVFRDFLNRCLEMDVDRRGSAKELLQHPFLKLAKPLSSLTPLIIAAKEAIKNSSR
Sequence of Serine/threonine-protein kinase PAK 1 (Homo sapiens) (Q13153 whole entry): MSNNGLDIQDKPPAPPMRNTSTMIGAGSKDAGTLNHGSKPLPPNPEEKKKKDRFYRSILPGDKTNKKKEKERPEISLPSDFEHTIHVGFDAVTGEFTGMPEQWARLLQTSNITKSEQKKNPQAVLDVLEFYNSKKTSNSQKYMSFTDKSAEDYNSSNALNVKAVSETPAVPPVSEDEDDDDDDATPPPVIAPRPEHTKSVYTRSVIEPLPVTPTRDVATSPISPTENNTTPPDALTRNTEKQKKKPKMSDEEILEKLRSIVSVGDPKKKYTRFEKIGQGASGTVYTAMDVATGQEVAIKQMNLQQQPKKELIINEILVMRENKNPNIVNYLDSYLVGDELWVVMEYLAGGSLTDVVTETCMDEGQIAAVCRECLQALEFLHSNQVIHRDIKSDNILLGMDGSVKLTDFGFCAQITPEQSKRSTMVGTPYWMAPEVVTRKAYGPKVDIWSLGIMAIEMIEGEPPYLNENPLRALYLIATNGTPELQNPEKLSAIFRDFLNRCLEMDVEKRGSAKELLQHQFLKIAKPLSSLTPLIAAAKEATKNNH
Sequence of Serine/threonine-protein kinase 26 (Homo sapiens) (Q9P289 2-416 limits assumed): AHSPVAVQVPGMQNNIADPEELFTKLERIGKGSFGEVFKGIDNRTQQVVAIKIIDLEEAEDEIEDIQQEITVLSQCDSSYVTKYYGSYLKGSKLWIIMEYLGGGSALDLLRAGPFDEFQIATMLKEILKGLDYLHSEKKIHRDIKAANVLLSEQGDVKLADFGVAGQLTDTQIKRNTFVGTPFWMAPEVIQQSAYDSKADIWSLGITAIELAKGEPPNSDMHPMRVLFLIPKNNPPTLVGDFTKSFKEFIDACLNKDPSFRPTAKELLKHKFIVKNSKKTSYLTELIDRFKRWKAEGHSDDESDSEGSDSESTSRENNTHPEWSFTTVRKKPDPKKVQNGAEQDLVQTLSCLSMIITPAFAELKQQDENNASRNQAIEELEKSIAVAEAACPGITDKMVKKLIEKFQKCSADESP

For the compound `Cc1nn(C)c2cc(N(C)c3ccnc(Nc4cccc(S(N)(=O)=O)c4)n3)ccc12`, the inhibition in experiment [1] is 2.03%; in experiment [2], 5.87%; in experiment [3], 4.55%; in [4] it was 0.68%; in [5], 1.06%; in [6], -1.47%. Moreover, the inhibition in experiment [7] is 2.95%; in experiment [8], 5.34%; in experiment [9], -4.18%.
Regarding `NC(=O)c1ccc(-c2nc(-c3ccccn3)c(-c3ccc4c(c3)OCO4)[nH]2)cc1`, the inhibition in [1] was determined as 2.93%; in [2], 4.04%; in experiment [3], 5.77%; in experiment [4], 0.67%; in experiment [5], 1.08%; in experiment [6], 2.68%. Besides, the inhibition was 2.97% in [7], -3.79% in experiment [10], -0.72% in [8] and -8.04% in experiment [9].
As to `O=C1NC(=O)C(N2CCc3ccccc32)=C1c1ccc(Cl)cc1`, the inhibition in [1] was -1.05%; in [2], 8.65%; in [3] it was 7.01%; in experiment [4], 2.34%; in [5], 1.81%; in experiment [6], 5.1%. Besides, the inhibition is 5.8% in [7], 0.62% in experiment [10], -2.87% in experiment [8] and 2.3% in experiment [9].
Consider `NS(=O)(=O)c1cccc(-c2ccc3c(NC(=O)C4CC4)n[nH]c3c2)c1`, for which the inhibition in experiment [2] was -1.17%; in [3] it was 0.04%; in [4], -1.52%; in experiment [5] it was -1.15%; in [6], -2.1%; in [7] it was -0.67%. Besides, the inhibition in experiment [10] was 7.33%; in experiment [8], -5.95%; in experiment [9] it was 2.48%.
For `O=C1NC(=O)C(c2cccc(Cl)c2)=C1Nc1ccc(O)c(Cl)c1`, the inhibition in [1] is 11.2%; in experiment [2], 2.76%; in experiment [3] it was 4.48%; in experiment [4], 0.61%; in [5], -0.45%; in experiment [6], 1.1%. Besides, the figures for the inhibition in [7] and in experiment [9] were 1.4% and 3.63%, respectively.
In the case of `Nc1ncnc2occ(-c3ccc(NC(=O)Nc4cc(C(F)(F)F)cc(C(F)(F)F)c4)cc3)c12`, the inhibition was 4.71% in experiment [2]; 3.65% in [3]; 2.1% in [4]; 0.99% in experiment [5]; 2.26% in [6]; 3.84% in [7]. Moreover, the values for the inhibition in [10], in [8] and in experiment [9] were 1.39%, 4.07% and 1.06%, respectively.
With `CCn1c(-c2nonc2N)nc2c(N3CCCC3)nccc21`, the inhibition is 0.92% in experiment [1]; 3.59% in experiment [2]; -4.47% in experiment [3]; -2.37% in [4]; -1.78% in [5]; -2.72% in experiment [6]. The inhibition in experiment [7] is -1.25%; in experiment [10] it was -6.88%; in experiment [9] it was 8.95%.
For the compound `Cn1cc(C=C2C(=O)Nc3cccnc32)c2ccccc21`, the inhibition in [1] stood at 1.1%; in [2], 5.04%; in [3] it was 6%; in experiment [4] it was 0.8%; in experiment [5] it was 0.31%; in experiment [6], 2.68%. The inhibition in experiment [7] was 3%; in experiment [10], -6.57%; in experiment [8], -5.19%; in [9] it was -3.53%.
With `CCn1c(-c2nonc2N)nc2cncc(C(=O)N3CC[C@H](N)C3)c21`, the inhibition in experiment [1] was determined as 1.04%; in [2] it was 10.1%; in [3] it was 8.87%; in experiment [4], 1%; in experiment [5], 1.51%; in [6] it was 5.01%. The results for the inhibition in [7], in [8] and in experiment [9] were 4.59%, 0.61% and -1.48%, respectively.
Take `CC(C)=Cc1cccc2c1/C(=N/Nc1ccc(S(N)(=O)=O)cc1)C(=O)N2`: the inhibition in [1] is 35.5%; in [2], -2.27%; in experiment [3], 1.28%; in experiment [4], 0.39%; in experiment [5] it was 1.15%; in [6] it was 0.22%. Also, the inhibition in [7] worked out at 1.61%; in [10], 8.32%; in experiment [8], 3.26%; in [9], 7.25%.
For the compound `COc1cc(C=NNc2ncnc3c2cnn3-c2ccccc2)ccc1O`, the inhibition in experiment [1] was 13.3%; in [2], 4.14%; in experiment [3], 5.41%; in experiment [4], 2.39%; in experiment [5], 1.53%; in experiment [6], 2.39%. Besides, the inhibition is 2.83% in experiment [7], -3.08% in [10], 0.18% in experiment [8] and 5.73% in experiment [9].
On to `Cc1cc(O)cc(C)c1/C=C/c1cncc(-c2nn[nH]n2)c1`, for which the inhibition in experiment [1] stood at 0.45%; in [2], 6.83%; in [3], 7.1%; in [4], 2.28%; in experiment [5] it was 2.67%; in experiment [6] it was 4.55%. In addition, the inhibition in experiment [7] was 5.43%; in [10] it was 1.47%; in [8], -1.45%; in experiment [9] it was 7.17%.
`CS(=O)(=O)CCNCc1nc(-c2ccc3ncnc(Nc4ccc(F)c(Cl)c4)c3c2)cs1`: the inhibition in experiment [1] worked out at 0.43%; in experiment [2], 2.77%; in [3], 4.21%; in experiment [4] it was 1.56%; in experiment [5], 1.25%; in [6], 2%. Moreover, the inhibition came to 3.08% in experiment [7], 2.01% in [10], 8.16% in [8] and 5.79% in experiment [9].
For `COc1cc2ncn(-c3cc(O[C@H](C)c4ccccc4Cl)c(C(N)=O)s3)c2cc1OC`, the inhibition in experiment [2] worked out at 6.45%; in experiment [3], 4.82%; in [4], 0.59%; in [5], 0.45%; in experiment [6] it was 4.18%; in [7], 6.53%. The inhibition in experiment [10] was determined as 7.14%; in experiment [8] it was 3.97%; in experiment [9], 0.91%.
Turning to `NCc1ccc(-c2nc(-c3ccc(Cl)c(O)c3)c(-c3ccncc3)[nH]2)cc1`, the inhibition in experiment [1] is 0.12%; in experiment [2], 1.09%; in experiment [3], 2.83%; in [4], -1.23%; in experiment [5], -1.01%; in experiment [6], -0.7%. The inhibition is -0.37% in [7], -6.81% in experiment [8] and 7.6% in experiment [9].
On to `CCn1c(-c2nonc2N)nc2cncc(C(=O)N3CCNCC3)c21`, for which the inhibition was determined as 1.91% in [1]; 9.41% in experiment [2]; 15.3% in experiment [3]; 3.6% in experiment [4]; 4.45% in experiment [5]; 7.27% in [6]. The inhibition was 9.28% in experiment [7], 6.95% in [10], 8.13% in experiment [8] and -5.05% in [9].
For `COc1ccc(-c2coc3ncnc(N)c23)cc1`, the inhibition in experiment [1] was found to be 1.26%; in experiment [2] it was 8.03%; in experiment [3] it was 7.01%; in [4], 1.73%; in experiment [5], 1.44%; in [6], 4.88%. Moreover, the inhibition in [7] is 4.26%; in [8], -5.35%; in experiment [9], -2.56%.
